High-throughput results: PubChem BioAssay, National Center for Advancing Translational Sciences (NCATS)
Most compounds without a hit are left out; they make up all but 2.4% or so of the library.
p53ts 32C tox = p53ts cell cytotoxicity, permissive temperature; H1299-p53A138V at 32C, ATP luminescence viability, 24 h; Potency, µM (series often up to 46.1 µM), actives largely listed as cytotoxic; actives 0.93% (n = 130,000); AID 924; note: nearly all actives have a fitted effect of over 55% in size
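Viability by ATPlite luminescence after 24 h compound treatment (up to 46 uM) at the permissive 32C. Cells are H1299 carrying p53 A138V. Scale runs from DMSO basal to 100 uM tamoxifen as full kill; AC50 from Hill fits.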
Luciferase inh = firefly luciferase inhibition | actives 2.2% (n = 72,000) | Potency, µM (series often up to 57.1 µM), hits mostly inhibitors | purified firefly luciferase, luminescence, 8 min | AID 411 | P08659; note: nearly all actives have a fitted effect of over 40% in size
Target sequence (P08659 whole entry, looked up): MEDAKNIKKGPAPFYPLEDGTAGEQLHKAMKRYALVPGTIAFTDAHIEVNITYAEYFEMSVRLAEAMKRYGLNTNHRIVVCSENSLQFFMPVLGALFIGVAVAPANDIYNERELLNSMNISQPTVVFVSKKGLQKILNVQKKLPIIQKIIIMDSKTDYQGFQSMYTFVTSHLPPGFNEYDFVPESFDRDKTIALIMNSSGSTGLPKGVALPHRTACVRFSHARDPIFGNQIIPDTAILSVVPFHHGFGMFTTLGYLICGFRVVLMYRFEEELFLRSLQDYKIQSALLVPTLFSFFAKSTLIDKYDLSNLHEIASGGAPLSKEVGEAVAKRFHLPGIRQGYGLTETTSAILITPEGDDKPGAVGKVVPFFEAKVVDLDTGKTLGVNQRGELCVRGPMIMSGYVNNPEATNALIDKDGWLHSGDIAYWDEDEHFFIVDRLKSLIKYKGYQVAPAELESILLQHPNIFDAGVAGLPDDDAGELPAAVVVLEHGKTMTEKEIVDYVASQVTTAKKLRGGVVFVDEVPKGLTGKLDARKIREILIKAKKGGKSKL
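Here, luciferase activity is measured as luminescence following an 8 min room-temperature reaction at 10 uM ATP, pH 7.2. Every library sample is titrated.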
IkB sig inh = suppresses IkB signaling in ABC-DLBCL reporter cells; ABC-DLBCL IkBa-CBG/CBR dual luciferase ratio, 4 h; response scale: scaled: untreated 0%, proteasome inhibitor 100%; Potency, µM (doses to about 57.1 µM); actives 0.04% (n = 110,000); AID 445; active = well fitted curve in the direction sought with a large enough effect in the signal ratio, not every such curve was filed as active; inconclusive = small, poorly fitted or top-dose-only effect, or a change in a side signal; the % refers to the signal ratio;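 note: the direction sought is a rising ratio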
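Luminescence ratio of IκBα-fused green versus native red beetle luciferase in OCI-Ly3 cells, 4 h post-doxycycline with compound; red signal alone, scaled from basal (0%) to zero light (-100%), flagged nonspecific or cytotoxic effects.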
p53ts 39C kill = p53ts cell cytotoxicity, nonpermissive temperature. AID 902. actives 1.5% (n = 130,000). Potency, µM (titrated, usually from 46.1 µM), usual class: cytotoxic. H1299-p53A138V viability at 39C, ATP luminescence, 24 h; note: nearly all actives have a fitted effect of over 55% in size
Peg3 imprint = inducers of genomic imprint erasure in mouse ES cells | Potency, µM (series often up to 60.7 µM), hits mostly activators | actives 0.02% (n = 110,000) | mouse ES Peg3-LacZ reporter, beta-gal luminescence, 40 h
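Readout: BetaGlo luminescence (5 min, room temp) for LacZ from the normally silent maternal Peg3 allele in female Peg3LacZ-Neo ES cells. Cells 300/well, 40 h, 37C, 5% CO2. Data normalized per plate to negative controls.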
Hits are given with their value; [ ] = another dose, or the depositor's remark. Unless noted, calls come from the whole dose curve; as a rule, active = well fitted curve in the direction sought with a large enough effect; inconclusive = small, poorly fitted or top-dose-only effect, or another doubt; inactive = no such curve, though single readings can be large; an effect the other way counts as inactive or inconclusive.

CN(C)c1ccc(-c2nc(Nc3ccncc3)c3ccccc3n2)cc1 was read as p53ts 32C tox 10µM, Luciferase inh 0.4µM, IkB sig inh inactive[11.4 µM] and p53ts 39C kill 7.9µM.
Screening COc1ccccc1CNC(=O)CN1C(=O)COc2ccc(S(=O)(=O)N3CCC(C)CC3)cc21 returned p53ts 32C tox inactive, IkB sig inh inconclusive, p53ts 39C kill inactive and Peg3 imprint inactive[10.9 µM].
CCCC(=O)Nc1ccc(NC(=O)c2ccccc2OC)cn1 was read as p53ts 32C tox inactive, Luciferase inh inactive, IkB sig inh inactive, p53ts 39C kill inactive and Peg3 imprint inactive.
Cc1ccc(/C=C/c2nc3ccccc3[nH]2)cc1 was read as p53ts 32C tox 0.5µM, IkB sig inh inconclusive, p53ts 39C kill 0.5µM and Peg3 imprint inactive[10.9 µM].
`CCSC1=C(C#N)C2(CCCCC2)C(C#N)=C(N)N1` gave p53ts 32C tox inconclusive, Luciferase inh 16µM, IkB sig inh inactive, p53ts 39C kill inconclusive and Peg3 imprint inactive.
`CCc1ccc(OCC(=O)NCc2nc(-c3cccc(C)c3)no2)c(Br)c1` gave p53ts 32C tox inactive, IkB sig inh inactive, p53ts 39C kill inconclusive and Peg3 imprint inactive[10.9 µM].
CCOC(=O)N1CCN(C(=O)c2cc(-c3ccc(OCC)cc3)nc3ccccc23)CC1 was read as p53ts 32C tox 5µM, Luciferase inh 0.79µM, IkB sig inh inactive, p53ts 39C kill 10µM and Peg3 imprint inactive.
Cc1cccc(CNC(=O)c2ccc(NC(=O)N3CC(C)Sc4ccccc43)cc2)c1 (stereo not given) was read as p53ts 32C tox inactive, IkB sig inh inconclusive, p53ts 39C kill inactive and Peg3 imprint inactive[10.9 µM].
Cc1ccc(Cl)cc1-n1ncc2c(N3CCCCCC3)ncnc21 was read as p53ts 32C tox inactive, IkB sig inh inconclusive, p53ts 39C kill inconclusive and Peg3 imprint inactive[10.9 µM].
For CCC(Cc1ccccc1)NC(=O)c1csc2c1CCCCC2 (stereo not given) the results were p53ts 32C tox inactive, IkB sig inh inactive, p53ts 39C kill inconclusive and Peg3 imprint inactive[10.9 µM].
`COc1ccc(-n2c(=O)c3ccc(C(=O)NCc4ccc(C)cc4)cc3n(CC(=O)Nc3ccc(F)cc3)c2=O)cc1` gave p53ts 32C tox inactive, IkB sig inh inconclusive, p53ts 39C kill 10µM and Peg3 imprint inactive[10.9 µM].
CCc1nn2cc(-c3ccccc3)nc2s1 was read as p53ts 32C tox 10µM, Luciferase inh 1.6µM, IkB sig inh inconclusive, p53ts 39C kill 16µM and Peg3 imprint inactive.
Screening CCc1ccc(NC(=O)Cn2c(=O)n(CCc3ccccc3)c(=O)c3sc4ccccc4c32)cc1 returned p53ts 32C tox inactive, IkB sig inh inactive, p53ts 39C kill inactive and Peg3 imprint inactive[10.9 µM].
Screening C=CCc1c(C)nc2nc(SCC(=O)Nc3cccc(Cl)c3)nn2c1C returned p53ts 32C tox inactive, IkB sig inh inconclusive, p53ts 39C kill inconclusive and Peg3 imprint inactive[10.9 µM].
For Cc1cc(C)n(C(C)CC(=O)Nc2ccc(C)c(N(C)C)c2)n1 (stereo not given) the results were p53ts 32C tox inactive, IkB sig inh inactive, p53ts 39C kill inactive and Peg3 imprint inactive[10.9 µM].
`CCOc1ccc(Nc2cc(C)nc(N3CCOCC3)n2)cc1` gave p53ts 32C tox inactive, Luciferase inh inactive, IkB sig inh inactive, p53ts 39C kill inactive and Peg3 imprint inactive.
O=C(Nc1nnc2n1CCS2)c1ccccc1 was read as p53ts 32C tox inactive, IkB sig inh inactive, p53ts 39C kill inactive and Peg3 imprint inactive[10.9 µM].
For Cc1cc(C(=O)CN2C(=O)c3ccccc3C2=O)c(C)n1Cc1cccs1 the results were p53ts 32C tox inconclusive, Luciferase inh 7.9µM, IkB sig inh inactive, p53ts 39C kill inconclusive and Peg3 imprint inactive.
Screening COc1ccc(-c2nnc(Nc3nc4c(OC)cccc4s3)o2)cc1 returned p53ts 32C tox inconclusive, Luciferase inh 10µM, IkB sig inh inconclusive, p53ts 39C kill 13µM and Peg3 imprint inactive.
`COc1ccc(-c2ccc(-c3nnc(-c4cc(OC)ccc4OC)o3)cc2)cc1` gave p53ts 32C tox inactive, Luciferase inh inactive, IkB sig inh inactive, p53ts 39C kill inactive and Peg3 imprint inactive.
Screening Clc1ccc2nc(N3CCCCC3)[nH]c2c1 returned p53ts 32C tox inconclusive, Luciferase inh 13µM, IkB sig inh inactive, p53ts 39C kill inconclusive and Peg3 imprint inactive.
`CCOc1ccc(NC(=O)c2ccc3c(c2)CCN3S(=O)(=O)c2ccc(Cl)cc2)cc1` gave p53ts 32C tox inactive, IkB sig inh inconclusive, p53ts 39C kill inactive and Peg3 imprint inactive[10.9 µM].
